In PubChem BioAssay (NCI):
Compounds without any hit were thinned out: in the full panel of roughly 79,000, 15% have a hit. A number with no mark means an inactive call. Active and inactive are the calls of the source. No stated cut-off is given here; in the data, active means growth inhibition above about 70%; inactive means the rest.

How the values were obtained:
[1] = NCI Yeast Anticancer Drug Screen. Data for the rad50 strain (AID 155);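 further: 0% = growth of vehicle-only cultures of the same strain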; conditions: S. cerevisiae rad50 strain growth inhibition, stronger effect = higher value
How it was run: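 DNA repair mutant yeast, compound exposure, growth read-out; inhibition is taken relative to vehicle.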

[2] = NCI Yeast Anticancer Drug Screen. Data for the mec2-1 strain (AID 157); conditions: S. cerevisiae mec2-1 strain, stronger effect = higher value
How it was run: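 Growth inhibition is read against vehicle-treated controls after compound exposure of the mec2-1 yeast strain, which is defective in DNA damage repair or cell cycle control.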

[3] = NCI Yeast Anticancer Drug Screen. Data for the sgs1 mgt1 strain (AID 161);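 further: 0% = growth of cultures given vehicle only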; conditions: S. cerevisiae sgs1 mgt1 strain, stronger effect = higher value
How it was run: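 Growth of a repair-deficient yeast mutant was monitored after compound treatment and expressed as inhibition relative to vehicle-treated cultures.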

[4] = NCI Yeast Anticancer Drug Screen. Data for the cln2 rad14 strain (AID 165);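 further: 0% = growth equal to vehicle treated cultures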; conditions: S. cerevisiae cln2 rad14 strain, stronger effect = higher value
How it was run: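 Growth inhibition, relative to vehicle-treated controls, is the read-out. The test organism is a yeast strain with defined genetic alterations, cln2 rad14.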

[5] = NCI Yeast Anticancer Drug Screen. Data for the bub3 strain (AID 167); conditions: S. cerevisiae bub3 mutant strain, stronger effect = higher value
How it was run: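 In this screen, a yeast mutant lacking normal mitotic checkpoint function is challenged with compound. Relative growth versus vehicle gives the inhibition value.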

[6] = NCI Yeast Anticancer Drug Screen. Data for the mlh1 rad18 strain (AID 175); conditions: S. cerevisiae mlh1 rad18 strain growth inhibition, stronger effect = higher value
How it was run: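 Cells of a genetically altered yeast strain, deficient in DNA damage repair, were treated with compound. Their growth was then compared with that of vehicle-treated cultures to give inhibition.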

[7] = at 5.0 µM (retest, dose inferred, filed as 0.5)
[8] = at 50.0 µM (retest, dose inferred, filed as 5.0)

| Structure (SMILES) | growth inhibition [1, 7] | growth inhibition [1, 8] | growth inhibition ([1]; at 50.0 µM) | growth inhibition [2, 7] | growth inhibition [2, 8] | growth inhibition ([2]; at 50.0 µM) | growth inhibition [3, 7] | growth inhibition [3, 8] | growth inhibition ([3]; at 50.0 µM) | growth inhibition [4, 7] | growth inhibition [4, 8] | growth inhibition ([4]; at 50.0 µM) | growth inhibition [5, 7] | growth inhibition [5, 8] | growth inhibition ([5]; at 50.0 µM) | growth inhibition [6, 7] | growth inhibition [6, 8] | growth inhibition ([6]; at 50.0 µM) |
| --- | --- | --- | --- | --- | --- | --- | --- | --- | --- | --- | --- | --- | --- | --- | --- | --- | --- | --- |
| O=C(CBr)c1cccc(OC(=O)c2ccccc2)c1 | 91% (active) | 99% (active) | 44.2% | 91% (active) | 98% (active) | 26.1% | 100% (active) | 99% (active) | 68% | 88% (active) | 99% (active) | 29.9% | 99% (active) | 99% (active) | 56.2% | 90% (active) | 99% (active) | 16.1% |
| CCC(COS(=O)(=O)c1ccc(C)cc1)(COS(=O)(=O)c1ccc(C)cc1)COS(=O)(=O)c1ccc(C)cc1 | 3% | 0% | 13.7% | -3% | 0% | 4.35% | -17% | -38% | 42% | 3% | 14% | 57.9% | 3% | 10% | 21.6% | -35% | -40% | 25.8% |
| CC(C)OP(=O)(OC(C)C)/C(=N/Nc1ccc([N+](=O)[O-])cc1)NNC(=O)c1ccccc1 | -24% | 61% | 95.2% (active) | -12% | 74% (active) | 95.7% (active) | -11% | 53% | 93.5% (active) | -21% | 67% | 87.2% (active) | -15% | 74% (active) | 94.9% (active) | 3% | 92% (active) | 94.6% (active) |
| Cc1c2ccncc2cc2c1sc1ccncc12 | 97% (active) | 97% (active) | 91.2% (active) | 95% (active) | 97% (active) | 93% (active) | 94% (active) | 99% (active) | 91.2% (active) | 87% (active) | 98% (active) | 90.5% (active) | 96% (active) | 98% (active) | 89.5% (active) | 96% (active) | 97% (active) | 89.3% (active) |
| COc1cc2c(cc1O)-c1c(cnn1-c1ccc([N+](=O)[O-])cc1)CCC2 | 7% | 56% | 79% (active) | 4% | 27% | 91.9% (active) | 4% | 38% | 85.6% (active) | 3% | 52% | 73% (active) | 0% | 3% | 93.2% (active) | 17% | 71% (active) | 94.8% (active) |
| CCO/C=C1N=C(/C=C/c2ccccc2Cl)OC/1=O | -6% | 84% (active) | 65% | 13% | 58% | 45.4% | 9% | 52% | 50.2% | 9% | 81% (active) | 20.2% | 13% | 81% (active) | 36.9% | -2% | 86% (active) | 71.7% (active) |
| Cc1ccc2c(-c3ccccc3)c3ccccc3cc2c1C | 6% | 3% | 46.1% | 13% | 20% | 16.9% | 8% | 18% | 27.6% | -4% | -11% | 14.5% | -5% | -16% | 37.6% | -3% | 2% | 53.4% |
| N#CC(=C1C=CC(=NOC(=O)Nc2ccccc2)C=C1)c1ccccc1 | 18% | 98% (active) | 99% (active) | 4% | 99% (active) | 99.4% (active) | 11% | 99% (active) | 99.5% (active) | 1% | 99% (active) | 88.3% (active) | -5% | 98% (active) | 99.2% (active) | 5% | 98% (active) | 99.2% (active) |
| O=C(NC(Cc1ccc(I)cc1)C(=O)O)c1cccc(Br)c1 (stereo unspecified) | 24% | 39% | -14.4% | 13% | 6% | -35% | 23% | 37% | -20.5% | 17% | 34% | -8.15% | 21% | 29% | -28.9% | 23% | 32% | -15.9% |
| Nc1nnc(-c2cc(=O)c3cc(Cl)ccc3o2)s1 | -1% | 13% | 60% | -1% | 8% | 20.4% | -2% | 6% | 20.1% | -2% | 11% | 10.7% | 3% | 11% | 22.4% | -1% | 10% | 10.4% |
| Cc1ccc(NC(=O)Oc2ccc(OC(=O)Cc3ccccc3)cc2)cc1NC(=O)Oc1ccc(OC(=O)Cc2ccccc2)cc1 | 10% | 97% (active) | 99.2% (active) | 43% | 94% (active) | 99.4% (active) | 2% | 89% (active) | 99.2% (active) | 10% | 93% (active) | 98.2% (active) | 15% | 98% (active) | 99% (active) | 2% | 98% (active) | 99.1% (active) |
| COc1ccccc1NC(=O)Oc1ccc(C(C)(CCC(=O)O)c2ccc(OC(=O)Nc3ccccc3OC)cc2)cc1 | -2% | 13% | -9.65% | 8% | 25% | -1.8% | -31% | -7% | 11.7% | 2% | -20% | 39.8% | 0% | 15% | 8.05% | -26% | -45% | -24.6% |
